# Assay outcomes: PubChem, National Center for Advancing Translational Sciences (NCATS)
# Rows were chosen to be rich in hits. Some 2.7% of all compounds tested hit in one or more screens of this group.
# TrxR1 substrate: rat thioredoxin reductase 1 substrate activity; Potency, µM (titrated, usually from 114 µM), for the others: at the highest dose activity change, negative = substrate turnover; 0.01% of 390,000 active; purified TrxR1 substrate turnover, NADPH consumption readout; AID 588456; O89049; also: % is scaled to controls: 0 for no effect and ±100 for the full control effect; nearly all actives have a fitted effect of over 50% in size
#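 Rat TrxR1, dispensed at 90 nM, was prereduced with 400 uM NADPH (final) for 5 min at ~22 deg C, then incubated with compound 15 min before 400 uM selenite. A first-read NADPH fluorescence drop versus no-compound background flagged substrates.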
# GLP1R ag: agonists of human GLP-1 receptor | AID 624172 | P43220 | 0.007% of 380,000 active | HEK293 GLP-1R CRE-luciferase, luminescence, 4-6 h; cells express a hypersensitive GLP-1R form | Potency, µM (doses to about 45.6 µM), inactives show at the highest dose activation, usual class: activators; also: % of control where 0% means no effect
# mIDH1 inhibitor: human IDH1 R132H inhibition; O75874; IDH1-R132H enzyme, NADPH consumption, diaphorase/resazurin fluorescence; Potency, µM (top dose mostly 76.6 µM), without a hit: at the top dose activity change, negative = inhibition, actives largely listed as inhibitors; 0.093% of 390,000 active; AID 602179; also: % is scaled to controls: 0 for no effect and ±100 for the full control effect; nearly all actives have a fitted effect of over 65% in size
# Target sequence (O75874 whole entry R132H, stated change not applied): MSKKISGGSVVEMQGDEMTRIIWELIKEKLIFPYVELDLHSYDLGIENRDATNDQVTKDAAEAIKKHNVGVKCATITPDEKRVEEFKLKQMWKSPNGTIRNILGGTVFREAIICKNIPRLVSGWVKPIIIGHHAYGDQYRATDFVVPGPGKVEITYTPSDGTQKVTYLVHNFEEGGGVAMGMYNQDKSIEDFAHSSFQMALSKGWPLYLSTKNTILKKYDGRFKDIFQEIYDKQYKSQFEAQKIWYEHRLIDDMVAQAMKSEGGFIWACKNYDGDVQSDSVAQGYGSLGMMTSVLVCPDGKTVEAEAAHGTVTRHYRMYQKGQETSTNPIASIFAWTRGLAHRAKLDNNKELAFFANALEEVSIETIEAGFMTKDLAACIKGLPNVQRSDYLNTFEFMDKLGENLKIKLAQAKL
#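 IDH1-R132H (0.5 ug/mL dispensed) in pH 7.5 Tris buffer was preincubated 30 min with compound, then given a substrate mix of 0.016 mM NADPH and 2 mM alpha-KG for 80 min at room temperature; remaining NADPH was read by diaphorase/resazurin fluorescence.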
# GLP-1R inv ag: inverse agonists of human GLP-1 receptor; P43220; 1.6% of 410,000 active; HEK293 GLP-1R CRE-luciferase, luminescence, 24 h; GLP-1R form is constitutively active; Potency, µM (top dose mostly 38.3 µM), for the others: at the top dose activity change, negative = inhibition, actives largely listed as inhibitors; also: % is scaled to controls: 0 for no effect and ±100 for the full control effect; nearly all actives have a fitted effect of over 55% in size
#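 Inverse agonists were sought by their lowering of basal cAMP reporter luciferase output in HEK293 cells stably carrying constitutively active human GLP-1R, after 24 h compound treatment.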
# HEK293 tox: cytotoxicity counter-screen for GLP-1 receptor inverse agonists; Potency, µM (series often up to 38.3 µM), inactives show at the top dose activity change, negative = inhibition, usual class: inhibitors; HEK293 cAMP-luciferase reporter cells, luminescence, 24 h; 0.13% of 410,000 active; AID 624418;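 also: loss of luciferase light is scored as toxicity; % is scaled to controls: 0 for no effect and ±100 for the full control effect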
#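 Step one: seed cells (200 cells/uL, DMEM with 10% Nu serum, 1% pen-strep). Step two: 12-hour incubation at 37 deg C. Step three: pin 23 nL compound, incubate 24 hr. Step four: add luciferase reagent, read luminescence 12 min later.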
# rTrxR1 inhibitor: rat TrxR1 inhibition; O89049; recombinant rTrxR1, NADPH fluorescence consumption, selenite substrate; Potency, µM (highest dose often 114 µM), inactives show top-dose activity change, negative = inhibition, most hits filed as inhibitors; 1% of 390,000 active; AID 588453; also: % is scaled to controls: 0 for no effect and ±100 for the full control effect; nearly all actives have a fitted effect of over 65% in size
#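 Rat TrxR1 (90 nM in the dispensed reagent) was pre-reduced with 400 uM NADPH for 5 min at room temperature, then incubated with compound for 15 min. After 400 uM selenite was added, NADPH fluorescence (Ex 340/Em 450 nm) was followed for 8 min.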
# Numbers without * were called inactive; ? = inconclusive; · = no result given; [ ] = dose if it differs, or a comment. Calls follow the shape of the dose curve; as a rule, active = well fitted curve in the direction sought with a large enough effect; inconclusive = small, poorly fitted or top-dose-only effect, or another doubt; inactive = no such curve, though single readings can be large; an effect the other way counts as inactive or inconclusive. Potency is read from the fitted curve at half-maximal effect.
SMILES,TrxR1 substrate,GLP1R ag,mIDH1 inhibitor,GLP-1R inv ag,HEK293 tox,rTrxR1 inhibitor
CCN(c1ccccc1)S(=O)(=O)c1cc(C(=O)Nc2ccc(F)c(F)c2)ccc1F,-10%,-2%,-7%,1.4µM*,?,6%
Cc1ccc(C(=O)Nc2ccc(S(=O)(=O)NCc3ccco3)cc2)cc1,9%,-1%,8%,6%,-10%,-23%
Cc1ccc(C)c(NC(=O)CN2C(=O)COc3ccc(Cl)cc32)c1,4%,·,20%,10%,1%,28%
Cc1ccc(NC(=O)N2CCN(c3cc(-c4noc(C)n4)ccc3C)CC2)c(C)c1,5%[57.1 µM],-7%,0%,10%,3%,22%[57.1 µM]
CCN1c2ccccc2-n2cccc2C12CCN(C(=O)Nc1ccccc1Br)CC2,-1%[57.1 µM],·,-15%,10µM*,0%,22%[57.1 µM]
CCNc1nc(NC(C)(C)C)nc(SC(C(C)=O)C(C)=O)n1,-3%,-5%,-2%,8.9µM*,-10%,-22%
C/C(=N/NC(=O)c1ccc(C(C)(C)C)cc1)c1ccccn1,6%[57.1 µM],?,0%,2.5µM*,?,6%
CCCCNC(=O)CSc1nc2ccccc2nc1Cc1ccc(C)cc1,1%[57.1 µM],2%,5%,0%,5%,11%[57.1 µM]
COc1cccc(C(=O)Nc2ccc3nc(N4CCC(C)CC4)cc(C)c3c2)c1,-6%,-3%,-3%,?,-18%,8%
Cc1ccc(C)c(S(=O)(=O)/N=C2\C=C(NS(=O)(=O)c3ccccc3)C(=O)c3ccccc32)c1,-10%,-2%,21%,6%,-26%,-13%
COc1ccc(NC(=O)CC2C(=O)N(C)C(=S)N2CCc2ccc(F)cc2)cc1 (stereo unspecified),-1%[57.1 µM],5%,9%,11µM*,-21%,-5%[57.1 µM]
COCCNC(=O)CS(=O)Cc1nc(-c2ccccc2C)oc1C (stereo unspecified),7%,-2%,1%,-2%,3%,16µM*
COc1ccc(C(CNC(=O)c2cccc(S(=O)(=O)Nc3ccc(F)cc3)c2)N2CCCC2)cc1 (stereo unspecified),-6%,-11%,2%,10µM*,-12%,0%
CC[C@]1(c2cccc(C)c2)C(=O)N(C(=O)OC)N1C(=O)OC,5%[57.1 µM],-4%,3%,5%,-1%,1.6µM*
CCN(CC)CCCN=Cc1c(O)n(Cc2ccccc2)c(=O)c2ccccc12,11%[57.1 µM],14%,0%,13µM*,-10%,16%[57.1 µM]
CNCCN(C)c1nc(-c2cccs2)nc2ccccc12,-10%,·,·,·,·,-34%
CCOC(=O)c1c(NC(=O)/C=C/c2ccccc2)sc2c1CCCC2,-1%,·,0%,-7%,2%,8%
CCOc1ccc(CCNC(=O)CN2N=C(c3ccccc3)CCC2=O)cc1OCC,0%[57.1 µM],·,40%,13%,0%,5%[57.1 µM]
CC(C)NC(=O)CCS(=O)(=O)c1cccc2nonc12,15%[57.1 µM],-1%,9%,7%,-15%,-32%[57.1 µM]
O=S(=O)(c1ccc(Cl)cc1)c1nc(-c2ccccc2Br)oc1N1CCOCC1,0%,·,-9%,?,5%,10%
Cc1ccc(S(=O)(=O)Nc2ccc3c(c2)CCCN3C(=O)c2cccs2)cc1,9%[57.1 µM],·,0%,?,-4%,15%[57.1 µM]
COc1ccc(NC(=O)/C(Cl)=C(/Cl)S(=O)Cc2ccccc2Cl)cn1 (stereo unspecified),8%[57.1 µM],-8%,-2%,?,4µM*,?
O=[N+]([O-])c1ccc2c(c1)C(N1CCN(CCO)CC1)Cc1ccc(F)cc1S2 (stereo unspecified),·,13%,·,?,-12%,·
CCNC(=O)NC(=O)COC(=O)c1ccccc1SCC(=O)NC(=O)NCC,57%,-10%,27%,?,97%,35µM*
CN(Cc1ccccc1)C(=O)c1ccccc1NC(=O)c1ccco1,0%,7%,3%,-11%,17%,2%
SMILES,TrxR1 substrate,GLP1R ag,mIDH1 inhibitor,GLP-1R inv ag,HEK293 tox,rTrxR1 inhibitor
Cc1ccc(N2CCn3c2nc2c3c(=O)n(CCc3ccccc3)c(=O)n2C)cc1C,-6%,·,-13%,1%,-1%,8%
CCOc1ccc(S(=O)(=O)n2nc(C)c(S(=O)(=O)N3CCCCC3)c2C)cc1,2%[57.1 µM],-2%,27%,10%,0%,23%[57.1 µM]
Cc1ccc(S(=O)(=O)N2CCCc3cc(NC(=O)c4ccc(C(C)(C)C)cc4)ccc32)cc1,1%[57.1 µM],·,0%,?,-9%,15%[57.1 µM]
Cc1cc(Nc2cccc(Cl)c2)nc(NCc2ccccc2)n1,-2%,17%,2%,10µM*,-11%,8%
c1ccc(Nc2nc(N3CCOCC3)nc(N3CCOCC3)n2)cc1,-5%,-4%,-1%,?,14%,-9%
Cc1cc[n+](CCC2CCCCC2)cc1,7%,·,·,·,·,21%
O=C(CSc1nc(N2CCCCC2)nc(N2CCCCC2)n1)N1CCN(c2ccccc2)CC1,2%[57.1 µM],0%,1%,2.8µM*,-21%,32%[57.1 µM]
O=S(=O)(NCC(c1cccs1)S(=O)(=O)c1ccccc1)c1ccccc1 (stereo unspecified),1%[57.1 µM],·,-9%,-13%,1%,0.56µM*
CC(NC(=O)Nc1cc(Cl)ccc1Cl)c1c(-n2cccc2)sc2c1CCCC2 (stereo unspecified),-4%,·,-21%,3.5µM*,-10%,8%
Cc1c(C(=O)OC2CCCCC2)[nH]c2c1C(=O)CC(c1ccccc1Cl)C2 (stereo unspecified),-9%,·,-13%,?,-11%,-2%
CCOC(=O)c1nn(-c2ccc(F)cc2)cc1O,1%[57.1 µM],9%,1%,39%,-3%,18%[57.1 µM]
Cc1ccc(N(C(=O)C(F)(F)F)C(C(=O)NC2CCCCC2)c2cccs2)cc1C (stereo unspecified),3%,-9%,3%,-10%,?,8%
OCCOCCOCCO,·,-1%,·,·,·,·
OC[C@@H](O)[C@H](O)C(/C=N/Nc1ccccc1)=N\Nc1ccccc1,7%[57.1 µM],0%,1%,2.5µM*,?,?
CCCCN(C)C(=O)CSc1nc2ccccc2nc1Cc1ccc(C)cc1,0%[57.1 µM],·,9%,11µM*,-20%,10%[57.1 µM]
COc1ccc(N(Cc2cccs2)C(=O)COc2cc(C)c(Cl)c(C)c2)cc1,-10%,·,5%,8.9µM*,-22%,11%
O=c1c(C(c2ccc(O)cc2)c2c(O)nc3n(c2=O)CCS3)c(O)nc2n1CCS2,-7%,0%,18%,0%,15%,3.2µM*
COc1ccc2c(c1)C(=O)CC2,19%,·,·,·,·,6%
Cc1nc2c(=O)n(C)c(=O)n(C)c2nc1Cl,60%[57.1 µM],-5%,3%,?,?,2µM*
